Experimental data published in PubChem BioAssay AID1839 (Johns Hopkins Ion Channel Center, 2009).
The campaign covered roughly 2,400 compounds. About 220 (9.2%) were called active. What follows is part of a selection rich in actives, with near analogues and random picks from the rest. A number with no mark means an inactive call.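 Rule for the calls: active = signal change above the mean of dofetilide-free buffer controls plus 3 SD, so a positive margin; inactive = the rest.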

Test: thallium signal changes without hERG – cell-based, CHO-K1 parental line, FluxOR thallium flux, counter-screen for hERG block protection project, confirmation (AID 1839);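 note: compounds applied alone with no dofetilide to cells lacking hERG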
Conditions: CHO-K1 parental cells, FluxOR thallium flux fluorescence; at 10 µM

SMILES | signal change vs control minus 3*SD hit threshold (margin above threshold, higher = more increase)
CC(=O)c1c(C)[nH]c(-c2ccccc2)nc1=S | -20.4%
CC1CCc2c(sc3[nH]c(=S)n(C)c(=O)c23)C1 (centres undefined) | 23.8% (active)
C=CCSc1nc2sc3c(c2c(=O)n1CC)CCc1ccccc1-3 | -22.2%
C/C(=N\Nc1nc(C)c(C)s1)c1ccc([N+](=O)[O-])cc1 | -17.3%
CCOC(=O)N1CCN(C(=O)CCn2c(=S)[nH]c3ccsc3c2=O)CC1 | -14.4%
Cc1csc(NC(=S)NC(=O)c2ccccc2)n1 | -14.7%
CN(NC1OC(=O)c2ccccc21)c1ccccc1[N+](=O)[O-] (centres undefined) | -30.9%
CCOC(=O)c1sc(NC(=O)c2ccccc2C(=O)O)c(C(=O)OCC)c1C | -19%
Cc1cc(=S)nc(-c2ccccn2)[nH]1 | -18.7%
Cn1c(=S)[nH]c2sc3c(c2c1=O)CCC(C(C)(C)C)C3 (centres undefined) | 32% (active)
Nn1c(SCC(=O)Nc2ccc(OC(F)F)cc2)nnc1-c1ccco1 | -27%
CC(=O)Nc1ccccc1C(=O)C(=O)Nc1ccccc1 | -32.8%
O=c1c2ccccc2[nH]c(=S)n1CCc1ccccc1 | 5.9% (active)
Cc1cccc(OCC(=O)NC2CCCc3ccccc32)c1C (centres undefined) | -39.9%
COc1ccccc1Cn1c(=S)[nH]c2ccc(Br)cc2c1=O | -15.7%
Cc1ccc(-c2cc(-c3n[nH]c(=S)o3)c3ccccc3n2)cc1 | -2.6%
NC(=O)C1CCN(C(=O)c2cc3c(s2)CCCC3)CC1 | -20.8%

SMILES | signal change vs control minus 3*SD hit threshold (margin above threshold, higher = more increase)
O=C(O)CCCCn1c(SCc2ccccc2Cl)nc2ccsc2c1=O | -18.4%
O=C1c2ccccc2NC(c2ccc(Br)s2)N1O (centres undefined) | 15.6% (active)
O=C(NC(=S)N1CCN(c2ccccc2)CC1)c1ccccc1 | -8.7%
O=C(Nc1nnc(-c2ccc3c(c2)CCCC3)o1)c1ccc(Cl)cc1Cl | -21.2%
COc1ccc(C2N=C(c3ccccc3)C(C)(C)N2O)cc1 (centres undefined) | -23.4%
CSc1nc2c(c(=O)[nH]1)C(c1ccc(Br)cc1)CC(=O)N2 (centres undefined) | -22.1%
CC(C)(C)NC(=O)C(=O)NNC(=O)COc1ccc(Br)cc1 | 6.9% (active)
Cc1ccc(-c2nc3ccc(Cl)cc3c(=O)n2O)cc1 | 38% (active)
CCOc1ccc(C(C)NC(=S)NC2CCCCC2)cc1 (centres undefined) | -15.5%
O=C(Nc1ccc(-c2csc(Nc3cccc(C(F)(F)F)c3)n2)cc1)c1ccccc1 | -35.7%
CCOC(=O)c1c(-c2ccc(C)o2)csc1NC(=S)NC(=O)N(C)C | -14.3%
O=C(NC(=S)N(Cc1ccccc1)Cc1ccccc1)c1ccccc1F | -6.4%
CC(C)CC(=O)Nc1nc(=S)ss1 | -30.3%
Cc1csc2c(N3CCCCC3)ncnc12 | -19.8%
Cc1ccc(NC(=O)C(=O)NNC(=O)c2ccccc2C)cc1Cl | 35% (active)
O=C(Nc1ccc2[nH]c(=S)sc2c1)Nc1ccccc1F | -39.7%
CCOc1ccc(C(=O)Nc2ccccc2C(=O)O)cc1 | -21.4%
